Data published in PubChem BioAssay.
Calls of active or inactive are those of the source. Unless noted, the rule behind the calls is not given here.

How the values were obtained:
[1] = resazurin metabolic signal in HepG2 cells – cell-based, resazurin fluorescence, 24 h, PK04 Diversity Set, profiling panel (AID 1172); conditions: HepG2 viability, higher = more signal
[2] = budding yeast growth changes without added modifier – OD600, strain BY4716, 24 h, basal condition, primary screen (AID 1173); conditions: S. cerevisiae BY4716 growth, OD600, 24 h; higher = more signal, called active from +8 up or from −8 down
[3] = viability profiling in MM1S myeloma cells – cell-based, resazurin fluorescence, basal, 24 h, PK04 Diversity Set, profiling panel (AID 1174); conditions: higher = more signal, called active from +8 up or from −8 down;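 note: MM1S multiple myeloma cell line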
[4] = biological target: Dihydroorotate dehydrogenase (quinone), mitochondrial (Plasmodium falciparum (isolate 3D7)) (UniProt Q08210); assay: inhibition of P. falciparum DHODH – biochemical, C-terminal His tag, absorbance 600 nm, primary screen (AID 1175); conditions: PfDHODH enzyme, DCIP absorbance 600 nm; higher = more signal, called active from +8 up or from −8 down;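 note: recombinant parasite enzyme with a five histidine tag at its C terminus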
Sequence of Dihydroorotate dehydrogenase (quinone), mitochondrial (Plasmodium falciparum (isolate 3D7)) (Q08210 whole entry, looked up): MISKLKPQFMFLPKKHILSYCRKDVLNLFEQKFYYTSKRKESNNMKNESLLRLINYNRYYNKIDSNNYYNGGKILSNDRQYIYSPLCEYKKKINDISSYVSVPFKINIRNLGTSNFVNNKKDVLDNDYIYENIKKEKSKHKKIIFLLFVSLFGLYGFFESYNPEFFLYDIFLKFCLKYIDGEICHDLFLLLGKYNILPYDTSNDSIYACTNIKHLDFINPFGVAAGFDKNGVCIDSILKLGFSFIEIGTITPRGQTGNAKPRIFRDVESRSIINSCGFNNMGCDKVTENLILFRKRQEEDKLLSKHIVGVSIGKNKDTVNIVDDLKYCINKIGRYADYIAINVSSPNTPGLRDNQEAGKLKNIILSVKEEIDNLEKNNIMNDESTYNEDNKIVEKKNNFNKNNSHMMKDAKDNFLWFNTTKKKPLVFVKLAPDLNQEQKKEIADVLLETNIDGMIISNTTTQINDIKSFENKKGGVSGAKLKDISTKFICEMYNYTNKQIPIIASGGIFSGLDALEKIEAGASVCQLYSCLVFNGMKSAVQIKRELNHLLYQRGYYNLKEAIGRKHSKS

[5] = inhibition of PAO1 biofilm formation – strain PAO1, LB-PBS medium, absorbance 600 nm, primary screen (AID 1176); conditions: P. aeruginosa PAO1 growth/biofilm, A600, 12 h; higher = more signal
[6] = growth modulation of vineyard yeast isolate – strain RM11-1a, OD600, basal, 24 h, primary screen (AID 1177);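 note: cultures grown under basal conditions with no added stressor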; conditions: S. cerevisiae RM11-1a growth, OD600, 24 h; higher = more signal, called active from +8 up or from −8 down
[7] = growth of efflux-deficient E. coli DRC39 – strain DRC39, OD650, 24 h, E. coli filamentation inducers, primary screen (AID 1178);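 note: growth measured as culture turbidity by optical density at 650 nm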; conditions: E. coli DRC39 acrAB, higher = more signal, called active from +8 up or from −8 down
[8] = growth of efflux-deficient E. coli DRC39 – strain DRC39, OD650, 48 h, E. coli filamentation inducers, primary screen (AID 1179);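 note: screen aims at cell division blockers that make cells filament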; conditions: E. coli DRC39 delta-acrAB growth, higher = more signal, called active from +8 up or from −8 down
[9] = viability profiling in RPMI8226 myeloma cells – cell-based, resazurin fluorescence, basal, 24 h, PK04 Diversity Set, profiling panel (AID 1180); conditions: higher = more signal;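 note: RPMI8826 multiple myeloma cell line at 5000 cells per well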
[10] = biological target: E3 ubiquitin-protein ligase XIAP (Homo sapiens) (UniProt P98170); assay: small molecules binding XIAP protein – biophysical, small-molecule microarray, fluorescence 635 nm, primary screen (AID 1181); conditions: higher = more signal;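 note: score merges 667 nm emission and signal to noise over triplicate slides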
Sequence of E3 ubiquitin-protein ligase XIAP (Homo sapiens) (P98170 whole entry, looked up, the tested form may be a part): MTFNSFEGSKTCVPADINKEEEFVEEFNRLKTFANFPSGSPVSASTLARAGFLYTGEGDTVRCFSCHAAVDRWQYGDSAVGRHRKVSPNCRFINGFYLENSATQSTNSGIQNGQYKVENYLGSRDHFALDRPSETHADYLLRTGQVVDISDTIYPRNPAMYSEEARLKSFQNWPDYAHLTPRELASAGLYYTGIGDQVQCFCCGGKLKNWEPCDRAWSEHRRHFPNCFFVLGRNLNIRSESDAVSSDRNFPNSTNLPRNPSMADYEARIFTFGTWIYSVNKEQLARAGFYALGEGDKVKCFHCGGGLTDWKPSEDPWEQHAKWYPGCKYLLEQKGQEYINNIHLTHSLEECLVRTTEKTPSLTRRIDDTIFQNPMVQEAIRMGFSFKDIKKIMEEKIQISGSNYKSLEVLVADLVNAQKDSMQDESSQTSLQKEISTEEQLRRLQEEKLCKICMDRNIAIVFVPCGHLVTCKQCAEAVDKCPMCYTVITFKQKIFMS

[11] = system: XIP peptide (Xip251-270) binding; assay: XIP fragment 251-270 binding compounds – biochemical, small-molecule microarray, fluorescence 635/667 nm, 0.1 µg/mL protein, primary screen (AID 1182); conditions: fluorescent protein binding, 635 nm, higher = more signal, called active from +8 up or from −8 down
XIP peptide (Xip251-270) = assay: compounds binding XIP fragment 251-270 – biochemical, small-molecule microarray, fluorescence 635/667 nm, 0.5 µg/mL protein, primary screen (AID 1183); conditions: fluorescence 635 nm, higher = more signal
[12] = blood-stage malaria parasite viability loss – strain 3D7, DAPI fluorescence, 100 nL, primary screen (AID 1184);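 note: parasites grown inside human red blood cells in medium with human serum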; conditions: P. falciparum 3D7 growth, 3 d, higher = more signal
[13] = biological target: Homeobox protein Hox-A13 (Mus musculus) (UniProt Q62424); assay: disruptors of Hoxa13 oligonucleotide interaction – biochemical, fluorescence polarization, labeled oligonucleotide, primary screen (AID 1185); conditions: Hoxa13:DNA binding, 15 min, higher = more signal, called active from +8 up or from −8 down
Sequence of Homeobox protein Hox-A13 (Mus musculus) (Q62424 whole entry, looked up): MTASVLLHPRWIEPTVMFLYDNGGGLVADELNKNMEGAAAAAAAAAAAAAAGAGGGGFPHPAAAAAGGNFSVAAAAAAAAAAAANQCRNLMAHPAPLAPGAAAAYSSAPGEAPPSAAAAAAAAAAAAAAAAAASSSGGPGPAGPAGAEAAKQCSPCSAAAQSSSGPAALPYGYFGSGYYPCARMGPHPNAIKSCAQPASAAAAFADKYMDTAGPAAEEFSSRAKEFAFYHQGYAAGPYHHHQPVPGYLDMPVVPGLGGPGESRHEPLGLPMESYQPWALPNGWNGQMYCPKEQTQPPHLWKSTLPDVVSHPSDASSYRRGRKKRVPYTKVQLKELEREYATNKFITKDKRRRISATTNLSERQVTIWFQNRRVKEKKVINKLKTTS

SMILES	z-score [1]	z-score [2]	z-score [3]	composite z-score [4]	z-score [5]	z-score [6]	z-score [7]	z-score [8]	z-score [9]	composite z-score [10]	composite z-score [11]	composite z-score (XIP peptide (Xip251-270))	z-score [12]	z-score [13]
O=C1[C@H]2[C@H]3[C@H](O)[C@H](O)CC(=NOCc4ccccc4)[C@H]3CC[C@H]2C(=O)N1Cc1ccc2c(c1)OCO2	0.616	-0.0033 (inactive)	0.13 (inactive)	-0.51 (inactive)	-0.695 (inactive)	0.0065 (inactive)	0.698 (inactive)	-1.38 (inactive)	0.129	-0.0663	-0.4 (inactive)	-0.267	-0.437	-3.74 (inactive)
CC=CC1=C(CO)C(=O)[C@@H]2O[C@@H]2C1=O	-0.714	-1.37 (inactive)	-1.58 (inactive)	0.324 (inactive)	0.827 (inactive)	-1.22 (inactive)	0.246 (inactive)	0.537 (inactive)	-0.875	-0.0498	3.73 (inactive)	0.736	0.908	-3.53 (inactive)
C#CCCCON=C1C[C@@H](O)[C@@H](O)[C@@H]2[C@@H]3C(=O)N(c4cccc(Oc5ccccc5)c4)C(=O)[C@@H]3CC[C@H]12	0.331	-0.351 (inactive)	1.08 (inactive)	-1.48 (inactive)	0.553 (inactive)	-0.0064 (inactive)	0.899 (inactive)	0.401 (inactive)	1.94	-0.0832	0.332 (inactive)	0.507	0.63	0.303 (inactive)
COC(=O)[C@H](C)NC(=O)CCC1CC(OC(=O)NCc2ccc3c(c2)OCO3)CC2(CCCC(COC(=O)NCc3cccc(C(F)(F)F)c3)O2)O1 (some centres undefined)	-0.443	-0.817 (inactive)	0.374 (inactive)	-0.303 (inactive)	0.484 (inactive)	-0.476 (inactive)	0.298 (inactive)	0.079 (inactive)	0.459	0.0566	0.2 (inactive)	0.717	-2.06	-5.57 (inactive)
O=C1C=C[C@@H](O)[C@@H]2[C@@H]3C(=O)N(c4ccc(F)cc4F)C(=O)[C@@H]3CC[C@@H]12	-0.862	-1.76 (inactive)	-0.138 (inactive)	-1.11 (inactive)	0.565 (inactive)	-2.01 (inactive)	-0.664 (inactive)	-0.52 (inactive)	-0.956	-0.102	0.25 (inactive)	0.165	0.262	0.159 (inactive)
Cc1ccc(S(=O)(=O)OC[C@H]2CN3[C@H](c4ccc(Br)cc4)[C@@H](C)CC[C@H]3C(=O)O2)cc1	0.794	-9.35 (active)	0.648 (inactive)	-0.303 (inactive)	1.29 (inactive)	-1.42 (inactive)	1.31 (inactive)	0.618 (inactive)	0.521	0.201	0.225 (inactive)	0.564	0.565	-5.13 (inactive)
CC(CCN1CCc2nc(-c3ccccc3)c(-c3ccccc3)cc2C1)=NOC[C@@H](O)[C@H]1O[C@@H]2OC(C)(C)O[C@@H]2[C@H]1O	-0.31	-3.84 (inactive)	-1.06 (inactive)	-0.897 (inactive)	0.359 (inactive)	-0.187 (inactive)	1.39 (inactive)	0.431 (inactive)	-0.776	0.145	0.176 (inactive)	0.528	0.688	-5.63 (inactive)
CCOC(=O)[C@H](CC(C)C)NC(=O)CCC1CC(OC(=O)NCc2cccc3ccccc23)CC2(CCCC(COC(=O)NCCC(C)C)O2)O1 (some centres undefined)	0.232	-2.17 (inactive)	0.771 (inactive)	-2.64 (inactive)	0.131 (inactive)	-3.91 (inactive)	-0.259 (inactive)	-0.457 (inactive)	-0.286	0.117	-0.299 (inactive)	0.434	-0.267	-6.1 (inactive)
COC(=O)CC=C[C@@H](C)[C@@H](C=NO[C@H](C)c1cn([C@H](CO)Cc2ccccc2)nn1)OC	0.167	-0.285 (inactive)	-0.242 (inactive)	-0.184 (inactive)	0.368 (inactive)	-0.212 (inactive)	0.0343 (inactive)	-0.265 (inactive)	0.261	-0.142	0.312 (inactive)	0.367	-0.866	-1.89 (inactive)
CC(=O)Nc1ccc([C@@H]2N[C@H](C(=O)O)CC[C@H]2C)cc1	0.219	-0.236 (inactive)	-0.106 (inactive)	0.0947 (inactive)	0.557 (inactive)	0.237 (inactive)	0.909 (inactive)	0.781 (inactive)	-0.625	-0.0445	-0.0813 (inactive)	0.119	0.962	-0.107 (inactive)
CC(CCN1CCCc2nc(C)c(C)cc21)=NOC(C)CN1CCCCc2nc(C)c(C)cc21 (centres undefined)	-0.0007	1.38 (inactive)	-0.221 (inactive)	0.131 (inactive)	1.3 (inactive)	1.02 (inactive)	0.315 (inactive)	-0.554 (inactive)	0.347	0.593	-0.053 (inactive)	0.725	-0.153	-6.78 (inactive)
COC(=O)C1=C(C)N(Cc2ccccc2)[C@]23O[C@](C(=O)OC)(C(=O)N2[C@@H]1c1ccccc1)C(C(=O)OC)=C3C(=O)OC	-0.0934	-1.32 (inactive)	1.08 (inactive)	-2.7 (inactive)	-0.965 (inactive)	-0.511 (inactive)	-0.907 (inactive)	-1.26 (inactive)	0.345	-0.254	1.49 (inactive)	0.435	-1.08	-3.67 (inactive)
COc1ccc(COC(=O)NN=C2C[C@@H](O)[C@@H](O)[C@@H]3[C@@H]4C(=O)N(C5CCCCC5)C(=O)[C@@H]4CC[C@H]23)cc1	-0.689	1.07 (inactive)	-1.15 (inactive)	0.608 (inactive)	1 (inactive)	0.335 (inactive)	-0.189 (inactive)	-0.582 (inactive)	-0.363	-0.267	-0.252 (inactive)	-1.02	-0.336	-5.48 (inactive)
CC(C)(C)N1C(=O)[C@H]2[C@H]3[C@H](O)C=CC(=O)[C@@H]3CC[C@H]2C1=O	0.136	1.48 (inactive)	0.469 (inactive)	0.237 (inactive)	-0.118 (inactive)	0.846 (inactive)	-0.278 (inactive)	-0.231 (inactive)	0.467	-0.102	0.127 (inactive)	0.16	-0.0484	0.14 (inactive)
C[C@@H](c1ccccc1)N1C(=O)[C@H]2[C@H]3[C@H](O)[C@H](O)CC(=NOCc4ccccc4)[C@H]3CC[C@H]2C1=O	-0.137	-0.18 (inactive)	-1.03 (inactive)	-0.964 (inactive)	-0.179 (inactive)	0.783 (inactive)	0.273 (inactive)	1.12 (inactive)	0.76	-0.184	-0.0218 (inactive)	0.548	0.754	0.0197 (inactive)
CC(C)CCN1CCc2nc(COc3ccccc3)c3c(c2C1)CO[C@@H](C)C3	-0.226	-0.83 (inactive)	0.291 (inactive)	0.0368 (inactive)	0.462 (inactive)	0.288 (inactive)	1.1 (inactive)	-0.341 (inactive)	0.327	-0.161	0.0821 (inactive)	0.143	0.329	-5.02 (inactive)
COc1ccc(O[C@H]2C=C[C@@H](c3ccccc3)O[C@@H]2COC(=O)CCC(C)=NOC[C@@H](O)[C@H]2O[C@@H]3OC(C)(C)O[C@@H]3[C@H]2O)cc1	0.0784	-0.727 (inactive)	0.0383 (inactive)	-1.15 (inactive)	-0.348 (inactive)	0.28 (inactive)	1.18 (inactive)	-1.02 (inactive)	1.04	-0.0559	0.162 (inactive)	-0.0871	0.651	-5.83 (inactive)
C=CC1=C[C@H](O)[C@@H]2O[C@@H]2C12OCCCO2	0.257	0.301 (inactive)	-0.458 (inactive)	0.695 (inactive)	0.262 (inactive)	-0.838 (inactive)	0.451 (inactive)	0.489 (inactive)	-0.38	-0.03	-0.49 (inactive)	0.343	-0.706	-1.87 (inactive)
C#CCCCON=C1C[C@@H](O)[C@@H](O)[C@@H]2[C@@H]3C(=O)N(C(C)(C)C)C(=O)[C@@H]3CC[C@H]12	-0.375	0.522 (inactive)	-0.0486 (inactive)	-0.396 (inactive)	-0.143 (inactive)	-0.311 (inactive)	0.329 (inactive)	0.221 (inactive)	-0.0553	-0.0849	-0.217 (inactive)	-0.385	-0.381	0.436 (inactive)
CO[C@H](C1CCCCC1)[C@H](C)C=CCC(=O)OCCCc1ccccc1	0.159	0.878 (inactive)	0.227 (inactive)	0.503 (inactive)	-0.315 (inactive)	1.63 (inactive)	-0.778 (inactive)	-0.417 (inactive)	-0.0411	-0.193	-0.74 (inactive)	0.628	-0.45	1.25 (inactive)
COc1cccc([C@H]2Oc3ccc(OC)cc3C(=NOC[C@@H](C)[C@H](OCc3ccccc3)C(C)C)[C@@H]2O)c1	-0.214	0.635 (inactive)	-0.0524 (inactive)	-0.212 (inactive)	0.347 (inactive)	0.846 (inactive)	0.221 (inactive)	-1.18 (inactive)	0.0541	0.0015	0.305 (inactive)	-0.724	-0.157	-0.308 (inactive)
